The full list was thinned out, with hits kept by preference.
PRC2 inh – EZH2/PRC2 methyltransferase inhibitors, primary screen, biochemical, DELFIA time-resolved fluorescence, single point. Histone-lysine N-methyltransferase EZH2 (Homo sapiens), Q15910. PRC2 H3K27 methylation, DELFIA TRF, 1 h. inhibition, % at 12.5 µM. 57,000 compounds, 0.35% hits;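 active = mean inhibition of replicates at least 50% and every single replicate also reaching 50%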;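 also: dimethyl H3K27 on biotinylated H3 21-44 peptide detected by antibody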
Target sequence (Q15910 whole entry, looked up): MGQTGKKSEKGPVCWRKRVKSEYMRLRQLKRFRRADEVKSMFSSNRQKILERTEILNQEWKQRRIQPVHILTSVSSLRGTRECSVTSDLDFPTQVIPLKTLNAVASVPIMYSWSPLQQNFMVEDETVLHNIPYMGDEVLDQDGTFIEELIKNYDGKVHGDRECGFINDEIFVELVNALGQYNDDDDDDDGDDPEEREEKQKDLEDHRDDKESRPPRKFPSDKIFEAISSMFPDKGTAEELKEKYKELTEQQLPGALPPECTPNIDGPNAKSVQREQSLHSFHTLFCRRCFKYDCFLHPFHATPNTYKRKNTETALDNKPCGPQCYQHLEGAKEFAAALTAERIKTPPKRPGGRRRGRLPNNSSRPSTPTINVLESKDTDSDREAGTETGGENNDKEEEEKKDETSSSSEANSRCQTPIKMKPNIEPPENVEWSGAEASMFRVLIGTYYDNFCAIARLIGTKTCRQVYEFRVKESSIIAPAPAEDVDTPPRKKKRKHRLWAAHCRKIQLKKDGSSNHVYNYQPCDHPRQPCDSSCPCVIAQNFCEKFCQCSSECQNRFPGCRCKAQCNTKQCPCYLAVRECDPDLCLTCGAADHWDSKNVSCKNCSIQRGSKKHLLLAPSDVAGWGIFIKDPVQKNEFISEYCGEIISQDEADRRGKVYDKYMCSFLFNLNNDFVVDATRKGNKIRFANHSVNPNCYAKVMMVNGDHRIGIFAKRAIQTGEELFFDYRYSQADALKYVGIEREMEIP
Large screens that a line does not name were inactive.

O=C(C[C@H]1CC[C@@H](NC(=O)c2cccnc2)[C@@H](CO)O1)NCc1ccncn1	none
C[C@H](CO)N1C[C@H](C)[C@@H](CN(C)Cc2cccc(C(=O)O)c2)Oc2cc(Br)ccc2S1(=O)=O	none
COCC(=O)Nc1ccc2c(c1)C(=O)N(C)C[C@@H](OC)[C@H](C)CN(C(=O)Cc1ccccn1)[C@H](C)CO2	none
CCOc1ccc2nc(NS(=O)(=O)c3ccc(C)c([N+](=O)[O-])c3)sc2c1	PRC2 inh 51
C/C(=C\CCC1(C)C2CCC(C2)C1(C)O)C(=O)O (stereo not given)	none
CCOc1ccc2nc(NCc3cc(OC)c(OC)cc3OC)sc2c1	none
Cc1ccc([N+](=O)[O-])c(OCCCSc2ncccn2)c1	none
O=C(C[C@@H]1C[C@@H]2c3cc(NC(=O)c4cccnc4)ccc3O[C@@H]2[C@H](CO)O1)NC1CCCCC1	none
COc1cc(C2c3c(cc(OC)c(O)c3OC)CC(CO)C2COC2OC(CO)C(O)C(O)C2O)cc(OC)c1O (stereo not given)	PRC2 inh 101
C[C@H]1CN([C@@H](C)CO)C(=O)CCCn2cc(nn2)CO[C@@H]1CN(C)Cc1ccccc1C(F)(F)F	none
COC(=O)c1ccc(NC(=O)CCC(=O)c2ccc(OC)cc2)cc1	none
CO[C@@H](CN(C)S(=O)(=O)c1ccc(C)cc1)[C@@H](C)CN(Cc1ccccc1Cl)[C@@H](C)CO	none
C[C@@H]1CN([C@H](C)CO)S(=O)(=O)c2ccc(Br)cc2O[C@H]1CN(C)Cc1cccc(C(=O)O)c1	none
COc1ccccc1NC(=O)N[C@@H]1CC[C@H](CCNC(=O)c2ccc3c(c2)OCO3)O[C@@H]1CO	none
Cc1ccc(S(=O)(=O)c2c(C)nn(C(C)(C)C)c2OC(=O)c2ccccc2Br)cc1	none
C[C@H]1CN([C@@H](C)CO)C(=O)c2cc(C#CCc3ccccc3)cnc2O[C@@H]1CN(C)C(=O)C1CC1	none
C[C@@H]1CCCCO[C@@H](CN(C)C)[C@H](C)CN([C@@H](C)CO)C(=O)c2cc(NC(=O)Nc3ccc4c(c3)OCO4)ccc2O1	none
COc1ccc(NC(=O)CSc2nc3ccccc3[nH]2)cc1Cl	none
CCC(=O)Nc1ccc2c(c1)C(=O)N(C)C[C@H](OC)[C@H](C)CN(C(=O)NC(C)C)[C@H](C)CO2	none
O=C1O[C@H](c2ccccc2)[C@H](c2ccccc2)N2[C@H]1[C@@H](C(=O)N1CCCCCCC1)[C@]1(C(=O)Nc3ccc(C#CC4(O)CCCCCC4)cc31)[C@H]2c1ccc(OCCO)cc1	none
O=C(O)COc1ccc(Cl)cc1CO	none
O=C(Nc1ccc(Cl)cc1)N[C@@H]1CC[C@H](CCNC(=O)c2ccccc2F)O[C@@H]1CO	none
O=[N+]([O-])c1ccccc1OCCCCSc1ncccn1	none
O=C(CCCCCCC(=O)Nc1ccccc1O)N/N=C/c1ccc(O)c(O)c1	none
C#CCOc1ccc(/C=N/NC(=O)c2ccccn2)cc1	none
COc1cc(C[C@H]2CO[C@H](c3ccc(O[C@@H]4O[C@H](CO)[C@@H](O)[C@H](O)[C@H]4O)c(OC)c3)[C@H]2CO)ccc1O	PRC2 inh 99.5
O=C(NO)c1cccc(C(=O)N/N=C/c2ccc(F)cc2)c1	none
C[C@@H]1CN([C@H](C)CO)C(=O)Cc2cc(NC(=O)CCCCCC(=O)Nc3ccccc3N)ccc2O[C@@H]1CN(C)C(=O)Nc1ccc2c(c1)OCO2	none
Cc1ccc(C)c(OCCCCSc2ncccn2)c1Cl	PRC2 inh 56
COC(=O)c1ccc(NC(=O)C(C)N2c3cccc4cccc(c34)S2(=O)=O)cc1 (stereo not given)	none
O=C(NO)c1cccc(C(=O)N/N=C/c2ccc(O)c(O)c2)c1	PRC2 inh 94
CCC(=O)Nc1ccc2c(c1)OC[C@H](C)N(C(=O)c1ccccc1F)C[C@H](C)[C@H](OC)CN(C)C2=O	none
COc1ccc(NC(=O)N(C)C[C@@H]2Oc3ncc(C#CCC(C)C)cc3C(=O)N([C@H](C)CO)C[C@@H]2C)cc1	none
Cc1ccc(-c2cc3ccccn3c2C(=O)CSc2nnc(C)s2)cc1	PRC2 inh 53
C[C@H](CO)N1C[C@H](C)[C@H](CN(C)Cc2ccc(Cl)c(Cl)c2)Oc2ccc(NC(=O)Cn3cnnn3)cc2CC1=O	none
C[C@@H]1O[C@@H](O[C@H]2[C@@H]3C=CO[C@@H](O[C@@H]4O[C@H](CO)[C@@H](O)[C@H](O)[C@H]4O)[C@@H]3[C@@]3(CO)O[C@@H]23)[C@H](OC(=O)/C=C/c2ccc(O)c(O)c2)[C@H](O)[C@H]1O	none
Cc1cc(Cl)cc(Br)c1OCCCSc1ncccn1	PRC2 inh 62
CC12CC(c3ccoc3)OC(=O)C1CCC1(C)C2C2OC(=O)C1(O)C1OC21 (stereo not given)	none
Cc1cc(NC(=O)CSc2nc3ccccc3[nH]2)ccc1Br	none
O=C(/C=C/c1ccc(O)c(O)c1)OCCc1ccccc1	none
COc1cc(/C=C/c2cc(O)cc(O[C@@H]3O[C@H](CO)[C@@H](O)[C@H](O)[C@H]3O)c2)ccc1O[C@@H]1O[C@H](CO)[C@@H](O)[C@H](O)[C@H]1O	none
COc1ccc(OC)c(NC(=O)COc2ccc(C(C)(C)C)cc2)c1	none
O=C(Nc1ccc2c(c1)[C@H]1C[C@@H](CC(=O)N3CCc4ccccc4C3)O[C@@H](CO)[C@H]1O2)NC1CCCC1	none
O=c1c(O[C@@H]2O[C@H](CO)[C@@H](O)[C@H](O)[C@H]2O)c(-c2ccc(O)c(O)c2)oc2cc(O)cc(O)c12	PRC2 inh 58
CO[C@@H]1CN(C)C(=O)c2ccc(NS(=O)(=O)c3cccc(F)c3)cc2OC[C@H](C)N(Cc2cc(F)ccc2F)C[C@@H]1C	PRC2 inh 54
CC(C)C#Cc1ccc2c(c1)O[C@@H](CN(C)C(=O)c1ccccn1)[C@H](C)CN([C@H](C)CO)S2(=O)=O	none
C[C@H]1CN([C@@H](C)CO)S(=O)(=O)c2ccc(C3=CCCCC3)cc2O[C@@H]1CN(C)Cc1cccc(C(=O)O)c1	none
O=c1c(O[C@@H]2O[C@H](CO)[C@@H](O)[C@H](O)[C@H]2O)c(-c2ccc(O)cc2)oc2cc(O)cc(O)c12	none
Clc1ccc(OCCCCSc2ncccn2)cc1	none
COC(=O)c1ccc(/C=N/NC(=O)c2cccc(C(=O)NO)c2)cc1	none
C[C@@H]1CN([C@H](C)CO)C(=O)c2ccccc2-c2ccccc2CO[C@H]1CN(C)C(=O)c1ccncc1	none
